# Hit rate of the full screen: of about 350,000 compounds, about 180 (0.051%) were called active. The sample holds actives, similar compounds and a random draw of the others, so the mix is not that of the screen.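 How the source made its calls: active means mean inhibition across replicates of 30% or more, whatever share of single replicates reach that level; inconclusive means mean inhibition below 30% while every single replicate reaches 30%; inactive means the rest.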
# Target: Protein disulfide-isomerase (Homo sapiens) (UniProt P07237)
# Assay: blockers of PDI-driven insulin aggregation – biochemical, turbidity, single point, plate reader, primary screen (AID 588391);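 further: absorbance from insulin aggregation driven by PDI reduction with DTT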
# Conditions: A650, 90 min, at 10 µM, active compounds read high
# Sequence of Protein disulfide-isomerase (Homo sapiens) (P07237 whole entry, looked up): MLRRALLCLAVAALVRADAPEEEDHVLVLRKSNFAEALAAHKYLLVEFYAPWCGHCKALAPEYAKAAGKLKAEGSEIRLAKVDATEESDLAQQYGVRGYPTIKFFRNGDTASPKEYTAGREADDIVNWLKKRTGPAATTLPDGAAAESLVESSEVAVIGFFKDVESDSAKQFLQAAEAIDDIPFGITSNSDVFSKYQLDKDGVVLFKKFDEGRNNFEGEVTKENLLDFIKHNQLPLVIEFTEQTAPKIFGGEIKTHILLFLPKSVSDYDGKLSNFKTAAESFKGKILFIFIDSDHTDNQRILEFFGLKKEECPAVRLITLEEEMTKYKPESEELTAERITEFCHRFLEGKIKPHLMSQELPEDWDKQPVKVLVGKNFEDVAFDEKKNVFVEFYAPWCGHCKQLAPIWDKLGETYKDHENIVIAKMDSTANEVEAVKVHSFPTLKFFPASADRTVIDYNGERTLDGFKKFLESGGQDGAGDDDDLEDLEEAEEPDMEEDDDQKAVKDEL
row,SMILES,inhibition
1,Cc1ccccc1-c1csc(C(O)c2cccc(Cl)c2)n1 (stereo not drawn),4.37% (inactive)
2,CN(C)c1ccc(/C=C/C(=O)c2ccc(O)cc2)cc1[N+](=O)[O-],62.9% (active)
3,CCOC(=O)c1c(-c2ccccc2)oc2ccc(OCC(=O)NN)cc12,-2.38% (inactive)
4,CCc1nc2ccc(C(=O)Nc3cc(-c4ccccc4)ccc3OC)cn2c1N(CC)CC(=O)N(C)C,-5.43% (inactive)
5,COc1ccc(-c2csc(C(O)c3cccc(Cl)c3)n2)cn1 (stereo not drawn),8.11% (inactive)
6,Cc1cccn2c(CN(C)C3CCCc4ccccc43)c(C(=O)N3CCOCC3)nc12 (stereo not drawn),36.6% (active)
7,COc1ccc(-c2cc(NC(C)=O)c3ncc(-c4cc(OC)c(OC)c(OC)c4)n3c2)cn1,-21.1% (inactive)
8,Cc1nc2c(OCc3ccc(Cl)cc3)cccn2c1N(C)Cc1cccs1,-1.78% (inactive)
9,CCN(CCN(C)C)C(=O)c1ccc2nc(C)c(N(C)C(=O)CCc3ccccc3)n2c1,5.52% (inactive)
10,NC(Cc1ccccc1)c1csc(Nc2cc(Oc3ccccc3)ncn2)n1 (stereo not drawn),0.811% (inactive)
11,Cc1ccc(C(NC(=O)C2CCN(CCOc3ccc(Cl)cc3Cl)CC2)c2ccccn2)cc1 (stereo not drawn),2.42% (inactive)
12,COc1cccc(-c2cnc(C(O)c3ccccc3OC)[nH]2)c1 (stereo not drawn),10.9% (inactive)
13,CCCOc1ccc(F)cc1-c1cc(C(=O)NCc2ccc(F)cc2)[nH]n1,-0.369% (inactive)
14,CCCNC(=O)C1(C)CCN(C(=O)c2ccccc2OC(F)(F)F)C1 (stereo not drawn),12.9% (inactive)
15,CCc1nc2c(OCc3ccc(C(F)(F)F)cc3)cccn2c1N(C)C(=O)CC(C)C,-3.58% (inactive)
16,CCc1nc2ccc(C(=O)Nc3ccc(OC)c(OC)c3)cn2c1N(C)C(=O)c1cccc(OC)c1,10.6% (inactive)
17,CCCNC(=O)C1(C)CCCN(Cc2c(C)nn(-c3ccccc3)c2C)C1 (stereo not drawn),1.08% (inactive)
18,CC(=O)Nc1cccc(-c2cc3nc(NCc4cccnc4)n(C)c(=O)c3s2)c1,-1.23% (inactive)
19,COc1cc(NC(=O)c2cc(-c3ccc(F)cc3OC(C)C)n[nH]2)cc(OC)c1OC,-4.94% (inactive)
20,CC1(C(=O)NCc2ccc3c(c2)OCO3)CCN1CCc1ccccc1 (stereo not drawn),3.4% (inactive)
21,COc1ccc(C(C)(NC(C)=O)c2nc(-c3ccc(S(C)(=O)=O)cc3)cs2)cc1 (stereo not drawn),4.43% (inactive)
22,CC1(C(=O)Nc2cccc3c2CCCC3)CCN1C(=O)C1(c2ccccc2)CC1 (stereo not drawn),-0.663% (inactive)

row,SMILES,inhibition
1,CCOC(=O)c1c(CN2CCOCC2)n(-c2ccccc2)c2ccc(O)cc12,27.2% (inactive)
2,CC(O)(c1cccc(F)c1)c1nc(-c2ccc3c(c2)OCO3)cs1 (stereo not drawn),0.825% (inactive)
3,CCNC(=O)C1CCCN(C(=O)c2ccc(OC)cc2OC)CC1 (stereo not drawn),-2.37% (inactive)
4,CC(C)(C)c1ccc(S(=O)(=O)NC(=O)C2(C)CCN2C(=O)CC2CC2)cc1 (stereo not drawn),4.79% (inactive)
5,CC(=O)Nc1cccc(-c2cc(NC=O)c3ncc(-c4ccc(F)c(Cl)c4)n3c2)c1,-0.607% (inactive)
6,Oc1cccc2cc(-c3ccncc3)cnc12,-15.1% (inactive)
7,O=C(CSc1nc2cccc(F)c2c(=O)n1-c1ccccc1)Nc1ccc2c(c1)CCC2,-4.77% (inactive)
8,COc1ccc(CNC(=O)c2ccc(-c3cccnc3)c3ccoc23)cc1OC,-14.5% (inactive)
9,COc1ccc(C(NC(=O)C2CCN(CCCc3ccccc3)CC2)c2cccs2)cc1 (stereo not drawn),-3.76% (inactive)
10,OC(c1ccc(F)cc1)c1ncc(-c2cccc(C(F)(F)F)c2)[nH]1 (stereo not drawn),-1.07% (inactive)
11,CCc1nc2c(OCCC3CCCCC3)cccn2c1N(C)C(=O)c1ccco1,4.27% (inactive)
12,CC1(C(=O)Nc2cccc(Oc3ccccc3)c2)CCN1Cc1ccccc1Cl (stereo not drawn),8.27% (inactive)
13,COc1cc(F)ccc1-c1cc(C(=O)NCC2CCCCC2)[nH]n1,25% (inactive)
14,COCCNC(=O)C1(C)CCCN(Cc2cccc(F)c2)C1 (stereo not drawn),1.38% (inactive)
15,Cc1cc(C)n2nc(C(=O)NC(C)(C)C)nc2n1,0.598% (inactive)
16,CC1(C(=O)NS(=O)(=O)c2cccc(F)c2)CCN1C(=O)Cc1cc(F)ccc1F (stereo not drawn),9.62% (inactive)
17,CCC(=O)N1CCC(C)(C(=O)Nc2cc(OC)c(OC)c(OC)c2)C1 (stereo not drawn),-1.21% (inactive)
18,CC1(C(=O)Nc2cccc3c2CCCC3)CCN1C(=O)CCc1ccc(Cl)cc1Cl (stereo not drawn),-3.08% (inactive)
19,COCCNc1ncnc2c1ncn2[C@H]1CN(Cc2ccc(OC)cc2)C[C@@H](CO)O1,-0.829% (inactive)
20,CCCS(=O)(=O)NC(=O)C1(C)CCN(C(=O)c2sccc2C)C1 (stereo not drawn),4.32% (inactive)
21,COc1ccc(-c2coc3c(C(=O)NC(C)C)cccc23)c(C)c1,-1.08% (inactive)
22,CC1(C(=O)NCc2cccc3ccccc23)CCN1Cc1ccc(-c2ccccc2)o1 (stereo not drawn),-7.12% (inactive)

row,SMILES,inhibition
1,Cc1nc(C(F)(F)F)ccc1C(=O)N1CCC1(C)C(=O)NS(=O)(=O)c1ccc(F)cc1F (stereo not drawn),-2.79% (inactive)
2,O=C(NCc1ccc(F)cc1)c1cc(C2CCCCN2C(=O)c2cccs2)on1 (stereo not drawn),-0.163% (inactive)
3,CC(C)Cc1ccc(-c2cc3nc(NCc4cccc(Cl)c4)ccn3n2)cc1,-8.06% (inactive)
4,CS(=O)(=O)/C(C#N)=C/c1cccn1S(=O)(=O)c1ccc([N+](=O)[O-])cc1,6.24% (inactive)
5,CC(C)(C)CC(=O)Nc1nc(C(N)Cc2ccc(C(F)(F)F)cc2)cs1 (stereo not drawn),-12.3% (inactive)
6,COc1ccccc1CNC(=O)c1cc(-c2cc(Cl)ccc2C)n[nH]1,-1.01% (inactive)
7,CC(=O)Nc1ccc(CNc2nc(NCCN(C)C)nc3cc(-c4ccccc4)sc23)cc1,-1.45% (inactive)
8,COc1ccc(Cl)cc1-c1cc(C(=O)Nc2cc(OC)c(OC)c(OC)c2)[nH]n1,-0.731% (inactive)
9,Cc1ccccc1Cn1c(C)c(C(=O)NCc2cccc(C(F)(F)F)c2)sc1=O,-0.337% (inactive)
10,COc1ccc(-c2cc(NC=O)c3ncc(-c4cc(OC)c(OC)c(OC)c4)n3c2)c(OC)c1,2.23% (inactive)
11,CC1(Oc2ccccc2-c2ccno2)CCN(Cc2ccc(-c3ccccc3)o2)C1 (stereo not drawn),15.2% (inactive)
12,CS(=O)(=O)c1cccc(-c2ccc3nncn3c2)c1,1.16% (inactive)
13,CC1(C(=O)NS(=O)(=O)c2cccc(F)c2)CCN1C(=O)c1cccc2ccccc12 (stereo not drawn),-12.2% (inactive)
14,CC(C)Cn1cc(-c2cncc3nccn23)cn1,-0.067% (inactive)
15,CC1(C(=O)NCc2ccc3c(c2)OCO3)CCN1C(=O)Cc1cccs1 (stereo not drawn),-7.14% (inactive)
16,COc1cccc(-c2cc3nc(NCCOc4ccccc4Cl)n(C)c(=O)c3s2)c1,-11.2% (inactive)
17,CC(=O)Nc1cc(-c2ccccc2N(C)C)cn2c(-c3ccc(F)c(Cl)c3)cnc12,-1.53% (inactive)
18,O=C(NCc1cccnc1)c1cc(C2CCCCN2C(=O)CCc2ccccc2)on1 (stereo not drawn),3.32% (inactive)
19,COc1ccc(S(=O)(=O)N2CCCCC2c2cc(C(=O)NCc3ccc(F)cc3)no2)cc1 (stereo not drawn),-0.518% (inactive)
20,Cc1cccn2c(CNCC(C)Oc3cccnc3)c(C(=O)N3CCOCC3)nc12 (stereo not drawn),3.93% (inactive)
21,Cn1c(Nc2ccc(F)cc2)nc2cc(-c3ccsc3)sc2c1=O,-4.93% (inactive)
22,CC(C)(C(=O)N1CCC1(C)C(=O)NS(=O)(=O)c1ccc(Br)cc1)c1ccccc1 (stereo not drawn),-3.96% (inactive)

row,SMILES,inhibition
1,CC(=O)c1ccc(-c2cnc3c(NC=O)cc(-c4cccc(NS(C)(=O)=O)c4)cn23)cc1,16.7% (inactive)
2,COc1ccc(NC(=O)C2(C)Cc3c(-c4cccc(NC(C)=O)c4)ccnc3O2)cc1OC (stereo not drawn),-9.6% (inactive)
3,CCc1ccc(OC2(C)CCN(CCOc3ccc(C)cc3)C2)cc1 (stereo not drawn),-1.04% (inactive)
4,CCOC(=O)C1CCCN(C(=O)c2ccc(N(C)C)cc2)CC1 (stereo not drawn),-4.95% (inactive)
5,O=C(O)c1ccccc1-c1cccc2nncn12,9.27% (inactive)
6,O=C(NCc1cccnc1)c1ccc2nc([C@@H]3O[C@H](CO)[C@H](O)[C@H](O)[C@H]3O)[nH]c2c1,-7.99% (inactive)
7,CCOc1ccc(Cl)cc1-c1cc(C(=O)NCc2cccs2)[nH]n1,5.86% (inactive)
8,O=C(Nc1ccc(N2CCOCC2)cc1)c1cccc2c(-c3ccc(F)c(F)c3)coc12,6.12% (inactive)
9,CCCC/C=C/c1cccc2nncn12,15.4% (inactive)
10,OC(c1ccccc1)c1nc(/C=C/c2ccc(C(F)(F)F)cc2)cs1 (stereo not drawn),-51.4% (inactive)
11,OC[C@@H]1CN(Cc2ccc(-c3ccccc3)cc2)C[C@H](n2cnc3c(NC4CCCC4)ncnc32)O1,-2.96% (inactive)
12,CCOC(=O)c1c(-c2ccccc2)oc2cc(Br)c(O)c(C=O)c12,6.15% (inactive)
13,Cc1ccc(CC2(C)C(=O)Nc3ccc(OC(F)(F)F)cc32)cc1 (stereo not drawn),5.49% (inactive)
14,CCCNC(=O)C1(C)CCN(Cc2ccc(Cl)c(Cl)c2)C1 (stereo not drawn),-7.24% (inactive)
15,O=C(CCc1n[nH]c(=O)[nH]c1=O)N/N=C/c1ccc(Br)o1,2.19% (inactive)
16,CCCCC(=O)N(C)c1c(CC)nc2c(OCc3ccc(Cl)cc3Cl)cccn12,-3.52% (inactive)
17,NC(Cc1ccc(F)cc1)c1csc(Nc2nncc3ccccc23)n1 (stereo not drawn),-3.01% (inactive)
18,Nc1nc(CSc2nnnn2-c2ccccc2)nc(Nc2ccccc2)n1,-5.2% (inactive)
19,Cc1nc(C(F)(F)F)ccc1C(=O)N1CCC1(C)C(=O)NS(=O)(=O)c1ccccc1 (stereo not drawn),-40% (inactive)
20,CCN(CC)c1ncnc2c1ncn2[C@H]1CN(Cc2cccs2)C[C@@H](CO)O1,5.5% (inactive)
21,CC(=O)NN=C(C)c1ccc(NC(=O)C2CC2)cc1,11.5% (inactive)
22,COc1ccc(S(=O)(=O)NC(=O)C2(C)CCN2C(=O)c2ccccc2CCc2ccccc2)cc1 (stereo not drawn),-21.5% (inactive)
